A selection: hits, their analogues and other compounds. The true share with any hit is near 2.1%.
DUSP3 inh: VHR1 phosphatase inhibitors, primary screen, biochemical, absorbance, uHTS. Dual specificity protein phosphatase 3 (Homo sapiens), P51452. recombinant VHR phosphatase, pNPP absorbance. inhibition, % at 13.3 µM. hit rate 0.52% among 290,000. AID 1654, 2009; in the data active means inhibition above about 50%
Target sequence (P51452 whole entry, looked up): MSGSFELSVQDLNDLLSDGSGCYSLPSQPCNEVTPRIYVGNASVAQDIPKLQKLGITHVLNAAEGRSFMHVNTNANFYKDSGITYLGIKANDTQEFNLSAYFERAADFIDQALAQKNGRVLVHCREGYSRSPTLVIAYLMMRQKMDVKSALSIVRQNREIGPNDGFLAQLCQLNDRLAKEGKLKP
PrP 5UTR inh: inhibition of PrP 5' UTR reporter expression | cell-based PrP 5' UTR mRNA reporter, plate reader | hit rate 0.35% among 340,000 | inhibition, % (test concentration not listed); in the data active means inhibition above about 52%; further: 0 = median of the neutral control wells
PrPC surface inh: inhibitors of human cell surface prion protein PrPC, primary screen, cell-based, TR-FRET; Major prion protein (Homo sapiens), P04156; TR-FRET read-out; inhibition, % at 13.8 µM; hit rate 0.43% among 370,000; in the data active means inhibition above about 24%; further: 0% = median of the test wells and 100% = reference compound wells
PfHsp40 yeast: rescue of yeast from PfHsp40 toxicity, primary screen, S. cerevisiae, ATP luminescence; S. cerevisiae expressing PfHsp40, growth rescue; growth rescue, % at 12.5 µM; hit rate 0.68% among 340,000; AID 504582, 2011; in the data active means growth rescue above about 28%, passing the limit was not always enough;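 further: yeast W303a lacking pdr1 and pdr3 grown in galactose medium; growth measured after three days at 30 °C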
MazEF act: activators of E. coli MazEF toxin-antitoxin RNase, primary screen, biochemical, fluorescence, uHTS; activation, % at 20 µM; FAM/BHQ RNA-DNA oligo cleavage fluorescence, 5 h; Endoribonuclease toxin MazF (Escherichia coli (strain K12)), P0AE70; hit rate 0.32% among 350,000; in the data active means activation above about 50%
Target sequence (P0AE70 whole entry, looked up): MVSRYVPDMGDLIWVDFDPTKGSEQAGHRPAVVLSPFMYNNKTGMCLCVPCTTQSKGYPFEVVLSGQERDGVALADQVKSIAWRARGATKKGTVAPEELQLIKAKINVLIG
BJeLR lethal: MLPCN primary cell-based screen for lethality selective to Ras in HRASV12 cells. BJeLR (HRASV12) viability, CellTiter-Glo ATP luminescence, 48 h. inhibition, % (test concentration not listed). hit rate 0.17% among 300,000; in the data active means inhibition above about 50%
* hit, by the source's call; . = not tested or not shown; ! = not confirmed by another sample.

SMILES	DUSP3 inh	PrP 5UTR inh	PrPC surface inh	PfHsp40 yeast	MazEF act	BJeLR lethal
CC(=NNc1nc2ccccc2s1)c1ccncn1	.	-59.8	16.8	149.9*	-19.6	.
COC(=O)c1[nH]c2c(c1C)C(=O)CC(c1ccc(OC)c(OC)c1)C2 (stereo not drawn)	1.9	5.5	2.6	-0.3	7.7	-2.0
CC(=O)c1cccc(NC(=O)c2c(F)c(F)c(F)c(F)c2F)c1	-13.4	2.7	-3.6	-0.6	0.7	13.6
COc1cccc(CNC(=O)c2ccc(S(=O)(=O)N3CCOCC3)cc2)c1	.	-26.7	-0.4	0.1	-2.5	.
CC1(C)CC(=O)C2=C(C1)OC(N)=C(C#N)[C@@H]2c1ccccc1[N+](=O)[O-]	35.4	6.1	-1.6	-0.1	78.3*	11.0
CCOc1cc(/C=C2\C(=O)N(CCC#N)N=C2C)ccc1OCC(N)=O	-2.7	-14.2	2.9	-0.7	4.5	4.0
C[n+]1c(-c2ccc(C=NNC(=O)c3ccc(C(=O)NN=Cc4ccc(-c5cn6ccccc6[n+]5C)cc4)cc3)cc2)cn2ccccc21	.	-30.5	7.5	92.1*	.	.
O=C(c1ccc(Cl)cc1)N1CCN(c2ccc(F)cc2)CC1	8.7	-21.7	7.2	109.7*	1.9	-1.8
O=C(CSc1ccc(-c2ccccn2)nn1)NC1CCCCC1	2.3	-24.6	-3.3	320.0*	4.7	2.6
Cc1ccc(C(C)NC(=S)NC2CCCCC2)cc1C (stereo not drawn)	4.4	-4.0	12.8	-0.6	.	1.1
O=C(NCc1cccnc1)Nc1cccc(Cl)c1Cl	40.0	-10.3	1.9	-0.3	-3.3	-4.4
COc1ccc(CCC(=O)NC(C)c2ccccc2)cc1OC (stereo not drawn)	56.9*	-3.4	-15.5	-1.1	3.9	-3.8
Cc1cccc(Oc2cc([N+](=O)[O-])cc3c2C(=O)Nc2ccccc2O3)c1	-14.2	-31.8	14.8	-0.3	4.9	2.5
COc1ccc(C(c2c(O)ccc3ccccc23)N2CCOCC2)c(OC)c1 (stereo not drawn)	15.3	-54.1	61.1*	410.4*	-28.0	-1.9
CCc1[nH]nc(C(=O)N2CCCC(C(=O)c3cccc(C(F)(F)F)c3)C2)c1C (stereo not drawn)	52.5*	-3.5	11.5	-1.2	-9.1	2.0
Cc1ccc(S(=O)(=O)c2cc3c(=O)n4cccc(C)c4nc3n(C3CCCCC3)c2=N)cc1	1.8	-11.2	.	-1.0	52.5*	1.5
Cc1ccc(NS(=O)(=O)c2ccc(NC(=O)c3cccs3)cc2)c(C)c1	-8.5	-32.2	5.8	0.7	53.0*	1.6
Cc1ccc(Nc2ccc(-n3ccnc3)nn2)cc1C	25.5	-12.0	0.8	66.2*	5.1	15.8
O=C(Nc1cc(Oc2ccc(Cl)cc2)cc([N+](=O)[O-])c1)c1ccco1	-4.4	-18.3	-2.2	352.3*	1.1	-4.6
CCCn1c(N)c(C(=O)CN2CCN(S(=O)(=O)c3cccc(Cl)c3)CC2)c(=O)[nH]c1=O	.	-13.0	0.8	-0.7	1.0	.
CC12CCC(=O)C=C1CCC1C2CCC2(C)C(O)CCC12 (stereo not drawn)	6.2	-9.8	-7.5	-0.8	0.9	.
O=[N+]([O-])c1cc(Br)cc(/C=N/n2cnnc2)c1O	27.7	-10.8	-23.0	203.7*	-4.8	2.9
O=C(O)c1ccccc1C=NNc1ccc([N+](=O)[O-])cn1	.	-7.5	-5.6	-1.8	6.9	.
CC(=O)Nc1ccc(C2=NN(C)C(=NCc3ccccc3)SC2)cc1	51.3*	-47.6	6.5	-1.6	11.2	6.7
CCN1C(=O)NC(=O)/C(=C\c2cn(CC(=O)N3CCCCC3)c3ccccc23)C1=O	12.5	10.6	-4.3	-0.9	117.4*	2.7
SMILES	DUSP3 inh	PrP 5UTR inh	PrPC surface inh	PfHsp40 yeast	MazEF act	BJeLR lethal
Cc1ncoc1C(=O)N1CCCC(C(=O)c2ccc(-c3ccccc3)c(F)c2)C1 (stereo not drawn)	8.4	-5.4	9.0	183.3*	10.8	-4.4
CC(C)C(=O)Nc1cccc(C(=O)Nc2ccc(S(=O)(=O)N3CCOCC3)cc2)c1	8.8	-6.4	-1.8	-1.2	160.4*	-26.0
O=C(CSc1ccc(-c2ccccn2)nn1)N1CCc2ccccc21	2.3	-6.4	2.6	224.5*	8.8	2.3
CC1CCN(C(=O)Cn2c(=O)n(Cc3ccco3)c(=O)c3sccc32)CC1	5.8	-16.6	0.5	-0.7	3.3	-0.4
O=C(O)c1ccc(N(Cc2ccccc2)S(=O)(=O)c2ccccc2)cc1	58.7*!	-9.2	5.1	1.1	-0.7	-19.5
CCN(CC)Cc1c(O)ccc2c(C)c(CC(=O)OC)c(=O)oc12	35.7	-14.8	1.9	1.2	4.9	-2.6
CN1C2CCC1CC(NC(=O)c1cc(Cl)cc3[nH]cnc13)C2 (stereo not drawn)	13.9	-14.7	-2.6	0.9	7.5	-2.4
Cc1ccc(NS(=O)(=O)c2ccc(NC(=O)C(C)Sc3ccc(Cl)cc3)cc2)c(C)c1 (stereo not drawn)	14.1	-10.8	0.0	93.3*	0.0	-5.1
CN(CCCC1CCCC1)C(=O)c1cc(COc2ccc(F)c(F)c2)on1	19.7	-1.0	6.8	44.3*	-5.4	1.7
COc1ccc(-c2cn[nH]c2-c2ccc(OC)cc2O)cc1	3.5	-2.1	-3.3	5.7	-3.9	-1.5
CN(C)c1ccc(Nc2ncnc3ccc(Br)cc23)cc1	27.2	-4.9	2.0	0.0	3.2	2.5
COc1ccccc1CCC(=O)Nc1cccc(S(=O)(=O)N2CCOCC2)c1	7.7	-21.4	-4.3	-0.5	8.3	3.5
Cn1c(=O)[nH]c(=O)c2c1nc([N+](=O)[O-])n2Cc1ccccc1	-2.8	-2.8	6.0	1.1	4.7	-0.5
O=C(COC(=O)c1ccc2c(c1)OCCO2)Nc1cc(Cl)ccc1Cl	17.5	-7.0	-5.7	1.2	52.8*	2.0
S=C(NCCCn1ccnc1)Nc1cccc(Cl)c1	10.6	-12.7	1.5	35.0*	0.8	9.3
CC1=CC2=C(C=O)C(=O)C(C)(O)C(O)C2=CO1 (stereo not drawn)	.	.	-5.0	.	242.2*	.
CC(=NNC(=S)N1CC2CCC(CC2)C1)c1ccncn1	.	20.8	-2.9	97.8*	11.3	.
